Consider 34 compounds from PubChem BioAssay (EPA / NIEHS).

“And” between values parts separate entries of the source, which are not always exact repeats. Equal values may be shown once. Inconclusive results are not listed. Some structures have more than one record in an assay (separate samples or runs), and their calls can disagree. The source made the active and inactive calls. Rule for the calls: active = hit-call score of the fitted dose curve at least 0.9, where 1 is the maximum; inconclusive = response in the unintended direction; inactive = score below 0.9.

Read-out in this experiment: xenobiotic metabolism (CYP1A2), CYP1A2 (gene 1544)
The experiment is described as follows: CLD_CYP1A2_6hr: CellzDirect (CLD) Gene Expression Assay for xenobiotic metabolism (CYP1A2) at 6 hours (AID 2283663).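 For AC50: potency is for induction meaning a rise in mRNA above DMSO.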 On the procedure: CLD_6hr is a cell-based, multiplexed-readout assay that uses hepatocyte, a human liver primary cell, with measurements taken at 6 hours after chemical dosing in a 96-well plate.CLD_CYP1A2_6hr is one of 16 assay component(s) measured or calculated from the CLD_6hr assay. It is designed to make measurements of mRNA induction, a form of inducible reporter, as detected with chemiluminescence signals by Quantitative Nuclease Protection Assay (qNPA) technology.Data from the assay component CLD_CYP1A2_6hr was analyzed at the endpoint, CLD_CYP1A2_6hr, in the positive analysis fitting direction relative to DMSO as the negative control and baseline of activity. Using a type of inducible reporter, gain-of-signal activity can be used to understand changes in the reporter gene as they relate to the gene CYP1A2. Furthermore, this assay endpoint can be referred to as a primary readout. To generalize the intended target to other relatable targets, this assay endpoint is annotated to the cyp intended target family, where subfamily is xenobiotic metabolism.
Human hepatocyte cultures were treated daily for two consecutive days with fresh dosing solutions containing appropriate concentrations of the 320 ToxCast chemicals (chemical identities were blinded to CellzDirect and other ToxCast collaborators), vehicle control (0.2% DMSO), and positive control inducers as summarized in Table 1. Due to the large number of treatment groups and chemicals examined, the ToxCast chemicals were divided into two groups (spanning two independent cultures of hepatocytes from separate donor preparations (Hu778: ToxCast plates 1 and 2; Hu776: ToxCast plates 3 and 4). Each preparation of human hepatocyte cultures was treated with respective vehicle control, medium only control, set of six positive controls/reference chemicals for the five hepatic receptor pathways, and a subset of eight of the ToxCast chemicals (indoxacarb, pyrithiobac-sodium, norflurazon, cyhalofop-butyl, methomyl, thiram, acetochlor, and propiconazole). These replicate data, coupled with internal replicates designed within the blinded ToxCast chemical library, provided additional data to evaluate interindividual differences between hepatocyte preparations and their potential impact on chemical profiles.Cell morphology and integrity were evaluated using phase-contrast microscopy as an indicator of hepatocyte cell health (Tyson & Green, 1987). Cultures for each treatment group (i.e., media, vehicle [0.2% DMSO], positive control inducers [multiple concentrations], and the ToxCast chemicals [multiple concentrations]) were observed and cell morphology was assessed relative to vehicle control cultures at each harvest time point (0, 6, 24, or 48 h). […] Images were evaluated at the conclusion of the study to assess changes in cell integrity and account for the effects of chemical exposure on uncharacteristic changes in concentration-dependent gene expression profiles. The results from these determinations of apparent cytotoxicity were annotated (yes/no) alongside the corresponding qNPA data for reference.At the conclusion of each treatment period, hepatocyte cultures (96-well) were washed with 1 volume of HBSS, lysed by addition of 25 ul ArrayPlate lysis buffer (HTG, Tucson, AZ), and 70 ul/well of Denaturation Oil, denatured by incubation at 95C for 10 min, and frozen at approximately -70C until analysis by nuclease protection assay (qNPA) (Roberts et al., 2007). For qNPA analysis, cell lysates were thawed at 50C for approximately 30 min, qNPA probes were added, and samples were incubated at 95C for 10 min to begin the detection process by denaturing the target RNA, dissociating the duplexes and secondary structure hybridization. At the conclusion of the hybridization period, S1 nuclease reagent was added to each sample to digest all nonprotected nucleotides at 50C for 60-90 min. […]
Regarding `CCCCNC(=O)OCC#CI`, the compound was classed as inactive and the AC50 was 0.591 µM (active).
For the compound `CCc1nn(C)c(C(=O)NCc2ccc(C(C)(C)C)cc2)c1Cl`, the AC50 was 20 µM (active).
For `CCOC(=O)C(Cl)Cc1cc(-n2nc(C)n(C(F)F)c2=O)c(F)cc1Cl` (stereo not given), the outcome was inactive.
Turning to `N#Cc1cc(Br)c(O)c(Br)c1`, the call was inactive.
Same read-out and setting: as for `C=CCC1=C(C)[C@@H](OC(=O)[C@@H]2[C@@H](C=C(C)C)C2(C)C)CC1=O`, the entry is “inactive”.
Take `COC(=O)C(C)Oc1ccc(Oc2ccc(Cl)cc2Cl)cc1` (stereo not given): the result was inactive; the AC50 is 3.97 µM (active) and 4.91 µM (active).
As for `COc1nc(C)nc(NC(=O)NS(=O)(=O)c2ccccc2CCC(F)(F)F)n1`, the result was inactive and the AC50 was 2.44 µM (active).
In the case of `Cc1ccc(-c2c(Cl)nc(C#N)n2S(=O)(=O)N(C)C)cc1`, the call was inactive.
Take `COc1nc(C)nc(NC(=O)NS(=O)(=O)c2ccccc2Cl)n1`: the compound was classed as inactive and the AC50 was 0.00149 µM (active).
For the compound `CCCCC(CC)COC(=O)c1ccccc1C(=O)OCC(CC)CCCC` (stereo not given), the compound was called inactive.
Consider `Fc1ccc(Oc2ccnc3cc(Cl)cc(Cl)c23)cc1`, for which the AC50 was 5.01 µM (active).
Take `C#CCOS(=O)OC1CCCCC1Oc1ccc(C(C)(C)C)cc1` (stereo not given): the AC50 is 1.9 µM (active).
Regarding `COc1ccc(C(c2ccc(OC)cc2)C(Cl)(Cl)Cl)cc1`, the AC50 is 17.3 µM (active).
Turning to `Cc1c(F)c(F)c(COC(=O)C2C(/C=C(\Cl)C(F)(F)F)C2(C)C)c(F)c1F` (stereo not given), the outcome was inactive.
Turning to `COP(N)(=O)SC` (stereo not given), the outcome was inactive.
For `COP(=S)(OC)Oc1nc(Cl)c(Cl)cc1Cl`, the AC50 was 6.12 µM (active).
On to `CCCCNC(=O)n1c(NC(=O)OC)nc2ccccc21`, for which the call was inactive.
The same measure, in the same setting: with `COc1nc(NC(C)C)nc(NC(C)C)n1` the entry was “inactive”.
For the compound `O=C(O)c1nc(Cl)ccc1Cl`, the AC50 is 6.11 µM (active) and the compound was called inactive.
Regarding `CCOP(=S)(OCC)SCn1c(=O)oc2cc(Cl)ccc21`, the compound was called inactive.
Turning to `CCCCOC(=O)c1ccccc1C(=O)OCCCC`, the outcome was inactive and the AC50 is 3.87 µM (active).
Turning to `CCOC(=O)CC(SP(=S)(OC)OC)C(=O)OCC` (stereo not given), the AC50 is 3.97 µM (active).
Turning to `CCCN(CCC)c1c([N+](=O)[O-])cc(S(N)(=O)=O)cc1[N+](=O)[O-]`, the compound was classed as inactive.
The same measure, in the same setting: as for `O=C(O)COc1nc(Cl)c(Cl)cc1Cl`, the entry is “inactive”.
For `N#Cc1nn(-c2c(Cl)cc(C(F)(F)F)cc2Cl)c(N)c1S(=O)C(F)(F)F` (stereo not given), the outcome was inactive.
On to `CC1=C(C(=O)Nc2ccccc2)SCCO1`, for which the AC50 was 7.64 µM (active).
`CCCC1COC(Cn2cncn2)(c2ccc(Cl)cc2Cl)O1` (stereo not given): the AC50 was 3.01 µM (active).
As to `CNC(=O)ON=CC(C)(C)SC`, the outcome was inactive.
As for `CC1COC(Cn2cncn2)(c2ccc(Oc3ccc(Cl)cc3)cc2Cl)O1` (stereo not given), the result was inactive.
Take `N#CC(CCc1ccc(Cl)cc1)(Cn1cncn1)c1ccccc1` (stereo not given): the AC50 was 1.89 µM (active).
Consider `CC(C)Oc1cc(-n2nc(C(C)(C)C)oc2=O)c(Cl)cc1Cl`, for which the AC50 was 2.19 µM (active).
For `COC(=O)c1ccccc1C(=O)OC`, the compound was classed as inactive.
For the compound `CON(C)C(=O)Nc1ccc(Cl)c(Cl)c1`, the AC50 is 0.752 µM (active).
As to `CCNc1nc(Cl)nc(NC(C)C)n1`, the AC50 was 1.62 µM (active).
